Compound activity deposited in PubChem by National Center for Advancing Translational Sciences (NCATS).
GLP-1R inv ag = acts as inverse agonist at human GLP-1 receptor; P43220; HEK293 GLP-1R CRE-luciferase, luminescence, 24 h; GLP-1R form is constitutively active; Potency, µM (titrated, usually from 38.3 µM), without a hit: top-dose activity change, negative = inhibition, most hits filed as inhibitors; hit rate 1.6% among 410,000; AID 624417; also: % is scaled to controls: 0 for no effect and ±100 for the full control effect; nearly all actives have a fitted effect of over 55% in size
Target sequence (P43220 whole entry, looked up): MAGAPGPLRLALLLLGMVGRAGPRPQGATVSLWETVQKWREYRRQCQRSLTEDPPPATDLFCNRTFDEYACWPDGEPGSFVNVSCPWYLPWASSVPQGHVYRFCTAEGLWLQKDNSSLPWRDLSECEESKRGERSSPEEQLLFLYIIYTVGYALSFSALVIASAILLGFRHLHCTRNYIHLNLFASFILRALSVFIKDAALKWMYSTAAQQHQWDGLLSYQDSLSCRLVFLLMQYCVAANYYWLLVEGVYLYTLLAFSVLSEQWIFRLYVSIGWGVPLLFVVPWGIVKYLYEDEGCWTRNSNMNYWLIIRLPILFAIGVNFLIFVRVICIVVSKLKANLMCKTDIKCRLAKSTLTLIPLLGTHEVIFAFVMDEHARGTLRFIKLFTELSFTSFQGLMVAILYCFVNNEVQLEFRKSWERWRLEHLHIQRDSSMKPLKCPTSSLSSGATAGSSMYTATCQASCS
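Seeding at 200 cells/uL, 12 h culture, 24 hr compound treatment, then luciferase reagent and a luminescence read; cells are HEK293 stably expressing a constitutively active GLP-1R plus cAMP-responsive luciferase.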
GLP-1R agonist = activates the human GLP-1 receptor. P43220. HEK293 GLP-1R CRE-luciferase, luminescence, 4-6 h; cells express a hypersensitive GLP-1R form. hit rate 0.007% among 380,000. Potency, µM (top dose mostly 45.6 µM), inactives show at the top dose activation, hits mostly activators; also: % of control where 0% means no effect
RORgamma inh = inhibitors of mouse ROR gamma transcriptional activity | P51450 | Drosophila S2 Gal4-RORgamma UAS-luciferase reporter, 20 h | Potency, µM (titrated, usually from 53.6 µM), for the others: top-dose activity change, negative = inhibition, usual class: inhibitors | hit rate 5.4% among 310,000 | AID 2551; also: % is scaled to controls: 0 for no effect and ±100 for the full control effect; nearly all actives have a fitted effect of over 60% in size
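Read-out: Photinus luciferase luminescence; inhibitors lower reporter signal. Insect Schneider cells with Gal4-ROR gamma fusion under metallothionein promoter, UAS reporter; 700 uM final copper sulfate induction, 20 hr, ambient temperature.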
Gal4-VP16 FLuc = Gal4-VP16 reporter inhibition counter-screen; Drosophila S2 Gal4-VP16 UAS-luciferase, luminescence, 20 h; Potency, µM (series often up to 53.6 µM), without a hit: at the highest dose activity, negative = inhibition, hits mostly inhibitors; hit rate 3.5% among 310,000;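 also: Gal4-VP16 expression switched on by copper sulfate through the metallothionein promoter; % is scaled to controls: 0 for no effect and ±100 for the full control effect; nearly all actives have a fitted effect of over 50% in size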
HEK293 tox = cytotoxic in the GLP-1 receptor inverse agonist counter-screen; Potency, µM (titrated, usually from 38.3 µM), inactives show at the top dose activity change, negative = inhibition, most hits filed as inhibitors; HEK293 cAMP-luciferase reporter cells, luminescence, 24 h; hit rate 0.13% among 410,000;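 also: loss of luciferase light is scored as toxicity; % is scaled to controls: 0 for no effect and ±100 for the full control effect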
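Compound-treated cells are incubated 24 hr at 37 deg C under 5% CO2 after a 12 hour attachment period, then luciferase detection reagent is added and luminescence is measured following 12 min at room temperature; lowered signal indicates toxicity.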
* marks the source's active call; other numbers are inactive results; ? = inconclusive; · = not tested or not shown; [ ] = dose if it differs, or a comment. Shown are actives, neighbours in structure and some others; about 5.9% of the full set was active somewhere. Calls follow the shape of the dose curve; as a rule, active = well fitted curve in the direction sought with a large enough effect; inconclusive = small, poorly fitted or top-dose-only effect, or another doubt; inactive = no such curve, though single readings can be large; an effect the other way counts as inactive or inconclusive. Potency is read from the fitted curve at half-maximal effect.

SMILES	GLP-1R inv ag	GLP-1R agonist	RORgamma inh	Gal4-VP16 FLuc	HEK293 tox
COc1ccc([C@H]2C[C@H](O)[C@@H](n3cc(C4CC4)nn3)CN2CC2CCCCC2)cc1	?	5.8%	·	·	14.1%
O=C(Nc1ncc(Br)s1)C(Cc1ccccc1)n1cccc1 (configuration not stated)	?	-0.1%	12.6µM*	?	?
N[C@H](C(=O)O)[C@@H]1[C@@H](C(=O)O)C1(F)F	·	·	4.9%	-0.7%	·
O=C(NCc1ccco1)c1cc(S(=O)(=O)N2CCCc3ccccc32)ccc1Cl	4.47µM*	2.4%	9.5%	-0.1%	-5.6%
Nc1c(-c2ccccc2)cnn1-c1ccc(C(=O)O)cc1	0.0%	-14.5%	10µM*	?	-3.2%
COc1ccc(NCC(=O)N/N=C(\C)c2cc3ccccc3o2)cc1	?	11.4%	?	-14.5%	-0.9%
Cc1ccc(C)c(S(=O)(=O)NCCc2csc(-c3ccc(Cl)cc3)n2)c1	?	·	·	·	-1.3%
CCOC(=O)c1ccc(NC(=S)N(CCCN2CCCCCC2)Cc2ccco2)cc1	?	10.0%	-3.0%	2.6%	?
COC(=O)c1ccccc1NC(=O)C1=CC(c2ccc3c(c2)OCO3)=NS(=O)(=O)N1C	2.1%	·	·	·	4.3%
CC1=CC(C)(C)NC(=S)N1c1ccc2ccccc2c1	?	10.4%	3.55µM*	6.31µM*	?
CC(/C=N/n1c(-c2ccccn2)n[nH]c1=S)=C\c1ccccc1	5.4%	0.0%	3.55µM*	-9.0%	-21.2%
CN(CC(=O)Nc1ccc(S(=O)(=O)N2CCCC2)cc1)Cc1ccc(Cl)cc1Cl	?	?	0.2%	-16.2%	-20.1%
CCc1cc[n+](C2=C([O-])c3ccccc3C(=O)/C2=N\S(=O)(=O)c2cccs2)cc1	?	-3.8%	3.55µM*	15.8µM*	?
CCN(CC)CC(=O)Nc1sc(C)cc1C(=O)c1ccccc1	?	29.5%	7.08µM*	?	-4.3%
COc1ccc(C(=O)N2CCC3(CCCN(Cc4cc(C(F)(F)F)cc(C(F)(F)F)c4)C3)CC2)cc1	·	·	-24.0%	-1.0%	·
CCOC(=O)c1cc(-c2ccc(OC)cc2)n(CCC(=O)NC2CCN(Cc3ccccc3)CC2)c1C	?	-7.4%	-3.0%	6.3%	?
Cc1ccc(S(=O)(=O)Nc2ccccc2CNc2ccc(Br)cn2)cc1	?	-3.9%	?	?	6.6%
COc1cc(SC#N)ccc1N=Cc1c(C)[nH]n(-c2ccc(Cl)cc2)c1=O	-14.5%	-19.5%	5.62µM*	5.62µM*	2.0%
Cc1nnc(Sc2nc3ccccc3o2)c2ccccc12	?	-6.4%	?	?	-27.6%
Cc1nc2ccccc2n1CC(O)COc1ccccc1Cl (configuration not stated)	?	-0.5%	?	17.8µM*	3.4%
COc1ccc(NC(=O)c2c(NC(=O)CNCc3ccco3)sc3c2CCC3)c(OC)c1	36.8%	4.8%	1.12µM*	2.51µM*	-0.7%
COC(=O)[C@H](C)NC(=O)C/C=C\[C@@H](C)CO	·	·	5.3%[10 µM]	-8.0%[10 µM]	·
Cc1ccc(CCNC(=O)C2CCCN(S(=O)(=O)c3ccc4c(c3)oc(=O)n4C)C2)cc1 (configuration not stated)	1.6%	0.2%	·	·	4.4%
C[C@@H](NC(=O)c1nc[nH]c1C(=O)N[C@@H](Cc1ccccc1)C(=O)OC(C)(C)C)c1ccccc1	?	-0.9%	3.98µM*	7.08µM*	?
O=C(Cn1ncc(Cl)c(Cl)c1=O)N1CCc2ccccc21	?	-8.6%	?	?	5.62µM*
SMILES	GLP-1R inv ag	GLP-1R agonist	RORgamma inh	Gal4-VP16 FLuc	HEK293 tox
COc1ccccc1NC(=O)C1CCCN(c2ncnc3onc(-c4ccc(F)cc4)c23)C1 (configuration not stated)	3.2%	·	·	·	-1.0%
O=S(=O)(c1ccc(NC(=S)N/N=C/c2ccc(Oc3ccccc3)cc2)cc1)N1CCOCC1	-7.0%	4.5%	0.501µM*	-6.0%	2.1%
COc1cccc2cc(-c3cn4ccc(C)cc4n3)c(=O)oc12	18.0%	-0.2%	·	·	-2.5%
O=C(CCN1C(=O)c2ccccc2C1=O)NC(=S)Nc1cccc(Cl)c1	-14.4%	2.0%	11.2µM*	?	0.6%
COc1ccc(CNc2nc(-c3ccccc3CN(C)C)nc3ccccc23)c(OC)c1	·	·	12.6µM*	?	·
COc1ccc(C2C=C3CN(C(=O)OC(C)(C)C)S(=O)(=O)C3CC2OC(=O)c2cccc(C)c2)cc1 (configuration not stated)	·	·	-1.5%	-5.0%	·
Cc1oc2cc3oc(=O)c(CCC(=O)NCCCn4ccnc4)c(C)c3cc2c1C	?	4.2%	-19.5%	-4.3%	-18.0%
COc1cc(C(=O)NC(=S)N(C)Cc2ccccc2)cc(OC)c1OC	?	5.6%	0.562µM*	3.55µM*	?
CN(C)c1ccc(NC(=S)c2ccccn2)cc1	5.62µM*	-15.8%	0.282µM*	0.631µM*	-27.0%
COc1ccccc1N1CCN(c2nc3c(S(=O)(=O)c4ccc(C)c(C)c4)nnn3c3ccc(Cl)cc23)CC1	8.8%	·	·	·	3.3%
COc1cccc(NC(=S)NC2CC3CCCC(C2)N3CC(C)C)c1 (configuration not stated)	-26.3%	5.1%	10µM*	6.9%	2.6%
O=C(NC(=S)N1CCc2ccccc21)c1ccccc1	?	-14.3%	0.562µM*	0.501µM*	3.98µM*
NC(=S)N/N=C/c1cn(CCC(=O)O)nc1-c1cccc(Br)c1	1.5%	16.2%	?	-4.8%	?
COc1ccccc1N1CCN(C(=O)c2ccc3c(c2)N(Cc2cc(C)ccc2C)C(=O)c2ccccc2S3(=O)=O)CC1	?	·	·	·	0.6%
COc1cccc(C(=O)NC(=S)N2CCN(c3ccc(C(F)(F)F)cc3[N+](=O)[O-])CC2)c1	-25.2%	-28.0%	0.562µM*	0.631µM*	?
O=C(C1CC1)N1CCc2cc(Br)cc(S(=O)(=O)Nc3ccc(C(F)(F)F)cc3)c21	?	-11.7%	·	·	-25.0%
CC#CC[N+](C)(C)CCCCCCCCCCCC	?	-0.2%	?	7.08µM*	?
Cc1cc(C)c2sc(N(CCN(C)C)C(=O)c3cc(Cl)sc3Cl)nc2c1	?	5.2%	4.1%	-8.2%	-1.0%
Cc1nc(SCC(=O)NCC2CCCO2)c2c(C)c(C)sc2n1 (configuration not stated)	13.0%	10.4%	·	·	-13.6%
O=C(CNC(=O)c1ccccc1F)N/N=C/c1cc(Br)ccc1OC(=O)/C=C/c1ccco1	?	2.2%	2.51µM*	3.16µM*	0.3%
O=C1CC(SC(=Nc2ccccc2)Nc2ccccc2)C(=O)N1c1cccc(Cl)c1 (configuration not stated)	5.01µM*	-0.8%	?	-14.5%	?
